Results reported in PubChem BioAssay (Tox21).
Records with an inconclusive call do not appear. Entries that show only a call come without a potency. Calls of active or inactive are those of the source. Calls come from the whole dose curve.

These molecules were tested against Retinoic acid receptor RXR-alpha (Homo sapiens) (UniProt P19793) (assay: qHTS assay to identify small molecule agonists of the RXR signaling pathway (AID 1159527; note: nearly all actives have a fitted effect of over 35% in size)). Conditions: HEK293T RXRa-UAS-bla, beta-lactamase ratio, 16 h; series mostly up to 76.8 µM.
Excerpt: U.S. Tox21 Program National Center for Advancing Translational Sciences [NCATS] NIH Chemical Genomics Center [NCGC] U.S. Environmental Protection Agency [EPA] National Institutes of Environmental Health Sciences [NIEHS] National Toxicology Program [NTP] U.S. Food and Drug Administration [FDA] Tox21 Assay Overview: The Retinoid X receptor (RXR), a nuclear hormone receptor expressed in liver, spleen, placenta, epidermis, central nervous system. These receptors are able to form homo and heterodimers with other nuclear receptors and due to this heterodimerizing ability, RXR functions as master regulators producing diverse physiological effects. Three subtypes of RXR exist; alpha, beta and gamma. Retinoid X receptor alpha (RXR-alpha) has potential roles in metabolic signaling pathways, skin alopecia, dermal cysts, cardiac development, insulin sensitization etc. Therefore screening environmental chemicals on RXR-alpha signaling can be used for the studies focused on such therapeutic applications. For quantification of RXR-alpha ligands signaling, GeneBLAzer RXR alpha-UAS-bla HEK 293T (Life Technologies, Carlsbad, CA) cells containing a beta-lactamase reporter-gene under control of Retinoid X receptor-alpha response element were used to screen Tox21 10K library.
Tox21 Assay Protocol Summary: RXR-alpha HEK 293T cells were dispensed at 2,000 cells/6 uL of assay medium containing 2% charcoal-stripped FBS using a Multidrop Combi (ThermoFisher Scientific, Waltham, MA) dispenser. The assay was performed in black wall/clear-bottom 1536-well plates (Greiner Bio-One North America Inc. Monroe, NC). 9-cis retinoic acid was used as a positive control in the agonist mode screen. After the assay plates were incubated at 37 C and 5% CO2 for 5 hr, 23 nL of compounds dissolved in DMSO, positive controls or DMSO only were transferred to the assay plate by a Pintool station (Kalypsys, San Diego, CA). The assay plates were incubated at 37 C and 5% CO2 for 16 hr. One uL of LiveBLAzer B/G FRET substrate (Life Technologies) was added using a Flying Reagent Dispenser (Aurora Discovery, San Diego, CA) and the plates were incubated at room temperature for 2 hr. Fluorescence intensity (405 nm excitation, 460/530 nm emission) was measured using an Envision plate reader (PerkinElmer, Shelton, CT).
Potency is the fitted concentration of half-maximal effect.

Chain of Retinoic acid receptor RXR-alpha (Homo sapiens) (P19793 whole entry, looked up): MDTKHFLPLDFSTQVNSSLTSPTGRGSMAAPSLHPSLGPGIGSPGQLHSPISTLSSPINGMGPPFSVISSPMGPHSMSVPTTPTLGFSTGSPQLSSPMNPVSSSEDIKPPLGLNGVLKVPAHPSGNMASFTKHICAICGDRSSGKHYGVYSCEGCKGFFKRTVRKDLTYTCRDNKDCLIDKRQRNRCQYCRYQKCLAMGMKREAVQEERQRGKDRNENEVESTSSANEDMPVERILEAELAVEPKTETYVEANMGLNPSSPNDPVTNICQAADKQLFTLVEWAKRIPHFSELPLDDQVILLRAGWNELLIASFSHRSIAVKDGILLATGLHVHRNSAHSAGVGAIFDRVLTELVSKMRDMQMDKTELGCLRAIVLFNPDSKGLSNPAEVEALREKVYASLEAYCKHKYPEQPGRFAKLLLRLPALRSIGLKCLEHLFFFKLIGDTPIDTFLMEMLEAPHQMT

Row | Compound | Potency | activation
1 | C1CCCNCCC1 | inactive | 
2 | Cc1oc(-c2ccccc2)nc1CCOc1cccc2c1ccn2CCC(=O)O | 17.4 µM (active) | 
3 | Cc1ccc(N=Nc2c(O)c(C(=O)O)cc3ccccc23)c(S(=O)(=O)O)c1 | inactive | 
4 | CC/C=C\CCOC(=O)CC | inactive | 
5 | COc1ccc(C)cc1[N+](=O)[O-] | inactive | 
6 | O=C(O)CC(=O)C(=O)O | inactive | 
7 | CCC(=O)O[C@]1(C(=O)CCl)[C@@H](C)C[C@H]2[C@@H]3CCC4=CC(=O)C=C[C@]4(C)[C@@]3(F)[C@@H](O)C[C@@]21C | inactive | 
8 | C=CCOc1ccccc1OCC(O)CNC(C)C (stereo not given) | inactive | 
9 | CCn1cc(C(=O)O)c(=O)c2cnc(N3CCNCC3)nc21 | inactive | 
10 | CCN(CC)CCNC(=O)c1cc(Br)c(N)cc1OC | inactive | 
11 | O=C(Nc1ccc(S(=O)(=O)N2CCOCC2)cc1)c1cc(Cl)ccc1NS(=O)(=O)c1ccc(Cl)s1 | inactive | 
12 | O=C(O)C1(C(=O)O)CCC1.[NH2-].[NH2-].[Pt+2] | inactive | 
13 | Cc1ccccc1S(=O)(=O)O | inactive | 
14 | CCC(C)(C)CC | inactive | 
15 | CC(C)O.CC(C)O.CCOC(=O)/C=C(\C)O.CCOC(=O)/C=C(\C)O.[Ti] | inactive | 
16 | OCCN1CCN(CCCN2c3ccccc3C=Cc3ccccc32)CC1 | inactive | 
17 | CC(C)(C)OCC1CO1 (stereo not given) | inactive | 
18 | C=C(C)C(=O)OCCO | inactive | 
19 | CC[N+](C)(CC)CCOC(=O)C(O)(c1ccccc1)C1CCCCC1 (stereo not given) | inactive | 
20 | CCCCc1ncc(/C=C(\Cc2cccs2)C(=O)O)n1Cc1ccc(C(=O)O)cc1 | inactive | 

Row | Compound | Potency | activation
21 | CC1=CC=C(C(C)C)CC1 | inactive | 
22 | COc1cc(Cl)ccc1Oc1ccc(Cl)cc1Cl | inactive | 
23 | Nc1cc(C(=O)O)c(O)c(S(=O)(=O)O)c1 | inactive | 
24 | CCOC(=O)COC(=O)c1cc(Oc2ccc(C(F)(F)F)cc2Cl)ccc1[N+](=O)[O-] | 24.5 µM (active) | 
25 | CC(=O)NO | inactive | 
26 | CCCCCCCN | inactive | 
27 | NCC(=O)O |  | -2.92% [at 15.8 µM] (inactive)
28 | ClCCOCCOCCCl | inactive | 
29 | COc1cc2c(cc1OC)C(C(C(=O)N(CCc1ccc(OC)c(OC)c1OC)CCc1ccc(OC)c(OC)c1OC)c1ccccc1)=NCC2 (stereo not given) | inactive | 
30 | CCOC(=O)c1cccnc1 | inactive | 
31 | C=CC1CC2C=CC1C2 (stereo not given) | inactive | 
32 | CCCCCCCC/C=C\CCCCCCCC(=O)OCC | inactive | 
33 | CCNc1cc(O)ccc1C | inactive | 
34 | O=C(O)c1ccco1 | inactive | 
35 | CCO[Si](CCCCl)(OCC)OCC | inactive | 
36 | CC1CCC(=O)C1=O (stereo not given) | inactive | 
37 | Nc1ccccc1S(=O)(=O)c1ccccc1 | inactive | 
38 | OC(C#CCN1CCCC1)(c1ccccc1)c1ccccc1 | inactive | 
39 | OC[C@H]1O[C@@H](OCCc2ccc(O)cc2)[C@H](O)[C@@H](O)[C@@H]1O | inactive | 
40 | O=[N+]([O-])c1cccc(S(=O)(=O)O)c1 | inactive | 
